Measurements published in PubChem BioAssay (Tox21).
Inconclusive results are not listed. The source made the active and inactive calls. Unless noted, calls come from the whole dose curve.

Columns and labels:
[1] = qHTS assay to identify small molecule agonists of the peroxisome proliferator-activated receptor delta (PPARd) signaling pathway - cell viability counter screen (AID 743211; active = well fitted curve in the direction sought with a large enough effect in the repeat runs; an effect the other way counts as inactive or inconclusive; note: nearly all actives have a fitted effect of over 55% in size)
In short: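 Multiplexed format: after the 2 h room-temperature LiveBLAzer B/G FRET step, CellTiter-Glo was added to the same wells. Luminescence after 30 min gave cell viability; compound exposure was 17 h at 37C.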

[2] = target: Peroxisome proliferator-activated receptor delta (Homo sapiens) (UniProt Q03181); experiment: qHTS assay to identify small molecule agonists of the peroxisome proliferator-activated receptor delta (PPARd) signaling pathway (AID 743212);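 note: HEK293H cells with PPARd UAS beta-lactamase reporter GeneBLAzer system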
In short: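 Beta-lactamase reporter readout: a ratiometric FRET signal from the LiveBLAzer substrate after 2 h at room temperature. Compound exposure at 37 °C in PPARδ-bla HEK293H cells driven by an upstream activator sequence.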

[3] = qHTS assay to identify small molecule antagonists of the peroxisome proliferator-activated receptor delta (PPARd) signaling pathway - cell viability counter screen (AID 743213; active = well fitted curve in the direction sought with a large enough effect in the repeat runs; an effect the other way counts as inactive or inconclusive; note: nearly all actives have a fitted effect of over 50% in size)
In short: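 Viability counter-screen, qHTS format: PPARd-bla HEK293H, L165041 300 nM final, 17 h compound exposure at 37 C, CellTiter-Glo luminescence after 30 min RT.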

[4] = target: Peroxisome proliferator-activated receptor delta (Homo sapiens) (UniProt Q03181); experiment: qHTS assay to identify small molecule antagonists of the peroxisome proliferator-activated receptor delta (PPARd) signaling pathway (AID 743215; active = well fitted inhibition curve with a large enough effect in the signal ratio in the repeat runs, not every such curve was filed as active; the % refers to the signal ratio;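 note: cells stimulated with agonist L165041 at 300 nM final during compound exposure; series mostly up to about 62 µM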)
In short: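 Screen format: qHTS, antagonist mode. HEK293H PPARd-bla cells received compound and 300 nM L165041 (final), 17 h, 37 C. Beta-lactamase detected via FRET substrate fluorescence, 2 h, room temperature.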

[5] = qHTS assay to identify small molecule agonists of the farnesoid-X-receptor (FXR) signaling pathway - cell viability counter screen (AID 743218; active = well fitted curve in the direction sought with a large enough effect in the repeat runs; an effect the other way counts as inactive or inconclusive; note: nearly all actives have a fitted effect of over 45% in size)
In short: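 Same-well cytotoxicity check on FXR-UAS-bla HEK 293T cells: 5 h attachment, 16 h compound at 37 C, CellTiter-Glo luminescence read at room temperature after 30 min.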

[6] = target: Vitamin D3 receptor (Homo sapiens) (UniProt P11473); experiment: qHTS assay to identify small molecule agonists of the vitamin D receptor (VDR) signaling pathway (AID 743222)
In short: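 Using LiveBLAzer B/G FRET detection, agonism was scored in VDR-bla cells exposed overnight (16 h, 37C) to DMSO-dissolved compounds; substrate incubation was 2 h at room temperature.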

[7] = qHTS assay to identify small molecule agonists of the vitamin D receptor (VDR) signaling pathway - cell viability counter screen (AID 743224; active = well fitted curve in the direction sought with a large enough effect in the repeat runs; an effect the other way counts as inactive or inconclusive; note: series mostly up to about 63 µM; nearly all actives have a fitted effect of over 50% in size)
In short: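 Counter screen for cytotoxicity: VDR-bla cells at 2,000 cells/well, 16 h compound exposure, then CellTiter-Glo luminescence after the beta-lactamase measurement.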

[8] = qHTS assay to identify small molecule agonists of the NFkB signaling pathway (AID 1159509; active = well fitted curve in the direction sought with a large enough effect in the signal ratio in the repeat runs, not every such curve was filed as active; the % refers to the signal ratio; note: series mostly up to about 61 µM)
In short: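 Pathway activation was measured in ME-180 cells stably expressing beta-lactamase under NF-kB response element control. Substrate cleavage was read as the 460/530 nm emission shift after 5 hr compound incubation.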

[9] = qHTS assay to identify small molecule agonists of the NFkB signaling pathway - cell viability counter screen (AID 1159515); note: series mostly up to about 61 µM; nearly all actives have a fitted effect of over 55% in size
In short: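 Counter screen run alongside the NFkB-bla agonist assay: ME-180 reporter cells exposed to compounds for 5 hr, then lysed with CellTiter-Glo in the same wells. Luminescence, read after 30 min, reflects viable cells.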

[10] = qHTS assay to identify small molecule agonists of the endoplasmic reticulum stress response signaling pathway (AID 1159516; active = well fitted activation curve with a large enough effect in the signal ratio in the repeat runs, not every such curve was filed as active; the % refers to the signal ratio)
In short: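 For this screen, HeLa cells stably carrying beta-lactamase under the ER stress response element received test compounds, positive controls or DMSO for 5 hr at 37 C; B/G FRET substrate was then added and dual-wavelength emission recorded.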

[11] = qHTS assay to identify small molecule agonists of the endoplasmic reticulum stress response signaling pathway - cell viability counter screen (AID 1159517); note: series mostly up to about 61 µM; nearly all actives have a fitted effect of over 50% in size
In short: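 ESRE-bla HeLa cells (1,500/well) were plated overnight at 37 C and exposed to compounds for 5 hr. After the 2 hr beta-lactamase substrate read, CellTiter-Glo went into the same wells, and luminescence was read after 30 min at room temperature.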

[12] = qHTS assay to identify small molecule antagonists of the retinoid-related orphan receptor gamma (ROR-gamma) signaling pathway - cell viability counter screen (AID 1159520; active = well fitted curve in the direction sought with a large enough effect in the repeat runs; an effect the other way counts as inactive or inconclusive; note: nearly all actives have a fitted effect of over 50% in size)
In short: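 Cytotoxicity was read from cellular ATP (CellTiter-Glo luminescence) after 16 hr at 37 C with 1 uM doxycycline induction. The inducer was added 2 hr after compound transfer to Tet-on ROR gamma CHO cells.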

[13] = qHTS assay to identify small molecule agonists of the AP-1 signaling pathway - cell viability counter screen (AID 1159525); note: nearly all actives have a fitted effect of over 55% in size
In short: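 Intracellular ATP by Cell Titer Glo luminescence (30 min, RT) in the same ME-180 AP-1-bla wells after the 5 h compound exposure at 37 °C. Normalised to tetra n-octyl ammonium bromide and DMSO controls.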

[14] = qHTS assay to identify small molecule agonists of the AP-1 signaling pathway (AID 1159526)
[15] = qHTS assay to identify small molecule antagonists of the farnesoid-X-receptor (FXR) signaling pathway - cell viability counter screen (AID 743221; active = well fitted cell-killing curve with a large enough effect in the repeat runs, not every such curve was filed as active; note: nearly all actives have a fitted effect of over 50% in size)
In short: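 CellTiter-Glo, 30 min RT, luminescence; same wells as the LiveBLAzer FRET read. Cells: FXR-UAS-bla HEK 293T. Treatment: compound with chenodeoxycholic acid 50 uM final, 16 h at 37 C.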

[16] = target: Vitamin D3 receptor (Homo sapiens) (UniProt P11473); experiment: qHTS assay to identify small molecule antagonists of the vitamin D receptor (VDR) signaling pathway (AID 743223; active = well fitted inhibition curve with a large enough effect in the signal ratio in the repeat runs, not every such curve was filed as active; the % refers to the signal ratio)
In short: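 After VDR-bla cells are plated and left 4 h at 37C, DMSO-dissolved compounds and 3 nM (final) calcitriol agonist are added. Incubation continues 16 h at 37C; FRET beta-lactamase substrate then develops 2 h at room temperature.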

[17] = qHTS assay to identify small molecule antagonists of the vitamin D receptor (VDR) signaling pathway - cell viability counter screen (AID 743225; active = well fitted curve in the direction sought with a large enough effect in the repeat runs; an effect the other way counts as inactive or inconclusive; note: nearly all actives have a fitted effect of over 50% in size)
In short: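 Cytotoxicity toward the VDR-bla HEK 293T line was scored by ATP-based CellTiter-Glo luminescence, read in the wells already used for the beta-lactamase readout after 16 h compound treatment under 3 nM 1-alpha,25-dihydroxyvitamin D3 stimulation.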

[18] = target: Bile acid receptor (Homo sapiens) (UniProt Q96RI1); experiment: qHTS assay to identify small molecule agonists of the farnesoid-X-receptor (FXR) signaling pathway (AID 743220; active = well fitted activation curve with a large enough effect in the signal ratio in the repeat runs, not every such curve was filed as active; the % refers to the signal ratio)
In short: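 FXR-UAS-bla HEK 293T cells carrying a UAS-driven beta-lactamase reporter were plated for 5 h at 37C/5% CO2, then exposed to DMSO-dissolved Tox21 10K compounds for 16 h at 37C. A LiveBLAzer B/G FRET substrate was loaded for 2 h at room temperature before fluorescence reading.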

[19] = target: Bile acid receptor (Homo sapiens) (UniProt Q96RI1); experiment: qHTS assay to identify small molecule antagonists of the farnesoid-X-receptor (FXR) signaling pathway (AID 743217; active = well fitted inhibition curve with a large enough effect in the signal ratio in the repeat runs, not every such curve was filed as active; the % refers to the signal ratio)
In short: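 Quantitative HTS, beta-lactamase reporter format: FXR-UAS-bla HEK 293T cells co-treated 16 h at 37 °C with compounds and 50 uM final chenodeoxycholic acid, then read by B/G FRET fluorescence.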

Measured: Potency

Sequence of Bile acid receptor (Homo sapiens) (Q96RI1 whole entry, looked up): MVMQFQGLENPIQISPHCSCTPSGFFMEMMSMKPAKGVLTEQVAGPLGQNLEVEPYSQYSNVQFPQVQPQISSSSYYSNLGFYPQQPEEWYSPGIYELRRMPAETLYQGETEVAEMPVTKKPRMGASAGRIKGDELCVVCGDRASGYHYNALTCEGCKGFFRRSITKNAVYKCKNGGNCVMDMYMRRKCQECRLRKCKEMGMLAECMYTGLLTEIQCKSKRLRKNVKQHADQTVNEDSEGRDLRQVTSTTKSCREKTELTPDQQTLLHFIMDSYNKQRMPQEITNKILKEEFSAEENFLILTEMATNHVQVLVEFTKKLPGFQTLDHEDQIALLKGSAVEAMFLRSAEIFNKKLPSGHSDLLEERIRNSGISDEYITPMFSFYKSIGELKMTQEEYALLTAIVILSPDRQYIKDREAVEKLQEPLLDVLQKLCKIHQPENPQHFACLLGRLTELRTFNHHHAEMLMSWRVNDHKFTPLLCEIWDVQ
Sequence of Vitamin D3 receptor (Homo sapiens) (P11473 whole entry, looked up): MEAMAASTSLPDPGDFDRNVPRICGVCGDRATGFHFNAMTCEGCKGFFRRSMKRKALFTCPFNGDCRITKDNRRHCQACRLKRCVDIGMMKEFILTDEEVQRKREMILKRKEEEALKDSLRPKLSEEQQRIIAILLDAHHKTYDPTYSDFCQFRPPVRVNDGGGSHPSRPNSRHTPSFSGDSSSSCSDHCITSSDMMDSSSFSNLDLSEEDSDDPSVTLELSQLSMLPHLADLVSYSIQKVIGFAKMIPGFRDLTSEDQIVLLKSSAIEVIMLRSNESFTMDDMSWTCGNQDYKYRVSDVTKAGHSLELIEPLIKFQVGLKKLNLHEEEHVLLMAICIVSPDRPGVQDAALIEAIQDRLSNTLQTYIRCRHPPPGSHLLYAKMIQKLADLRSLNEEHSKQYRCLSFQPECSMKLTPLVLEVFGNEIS
Sequence of Peroxisome proliferator-activated receptor delta (Homo sapiens) (Q03181 whole entry, looked up): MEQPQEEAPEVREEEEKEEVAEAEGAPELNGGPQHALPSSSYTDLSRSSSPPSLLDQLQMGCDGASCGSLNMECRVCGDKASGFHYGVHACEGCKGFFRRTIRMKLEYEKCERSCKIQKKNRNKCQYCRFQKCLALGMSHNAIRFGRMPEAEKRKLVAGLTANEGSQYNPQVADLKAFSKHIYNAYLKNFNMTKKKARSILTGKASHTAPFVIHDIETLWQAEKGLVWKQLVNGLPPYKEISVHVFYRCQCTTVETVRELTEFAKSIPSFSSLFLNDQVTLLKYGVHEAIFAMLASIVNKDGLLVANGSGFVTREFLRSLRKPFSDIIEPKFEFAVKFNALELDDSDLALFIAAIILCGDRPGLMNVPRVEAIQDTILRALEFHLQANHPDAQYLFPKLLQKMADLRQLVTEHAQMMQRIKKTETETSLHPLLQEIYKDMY

Cc1cc(S(=O)(=O)O)c(N)cc1Cl
not listed: [15] | [16] | [17] | [18] | [19]
inactive: all other assays above

C=O
not listed: [2] | [4] | [18] | [19]
inactive: all other assays above

CC(C)CCCCCCc1ccc(OCCOCCO)cc1
not listed: [2] | [4] | [16] | [18] | [19]
inactive: all other assays above

Oc1ccccc1F
not listed: [2] | [4] | [15] | [17] | [19]
inactive: all other assays above

CCN1CC(CCN2CCOCC2)C(c2ccccc2)(c2ccccc2)C1=O (configuration not stated)
not listed: [3] | [4] | [16]
inactive: all other assays above

O=C(O)c1cccc(Cl)c1Cl
not listed: [3] | [18] | [19]
inactive: all other assays above

CCCCCCn1c(=O)c2c(ncn2C)n(C)c1=O
not listed: [2] | [4] | [6] | [15] | [16] | [18] | [19]
inactive: all other assays above

CC(C)(C)C1CCCCC1=O (configuration not stated)
not listed: [6] | [16] | [17] | [18] | [19]
inactive: all other assays above

CC(=O)Nc1ccc(C)c(Cl)c1
not listed: [3] | [5] | [17]
inactive: all other assays above

COC(=O)N[C@H](C(=O)N[C@@H](Cc1ccccc1)[C@@H](O)CN(Cc1ccc(-c2ccccn2)cc1)NC(=O)[C@@H](NC(=O)OC)C(C)(C)C)C(C)(C)C
not listed: [3] | [18] | [19]
inactive: all other assays above

CCCCCCC
not listed: [2] | [3] | [4] | [6] | [15] | [16]
inactive: all other assays above

Nc1cccc(S(=O)(=O)O)c1
not listed: [16] | [18] | [19]
inactive: all other assays above

O=C(O[C@@H](C(=O)O)[C@@H](OC(=O)c1ccccc1)C(=O)O)c1ccccc1
not listed: [2] | [6] | [16] | [17] | [18] | [19]
inactive: all other assays above

CC1(C)C(=O)N(Cl)C(=O)N1Br
not listed: [4] | [6] | [15] | [16]
inactive: all other assays above

O=CCCc1ccccc1
not listed: [4] | [17] | [18] | [19]
inactive: all other assays above

Cc1cn([C@@H]2O[C@H](CO)[C@@H](O)[C@@H]2F)c(=O)[nH]c1=O
not listed: [5] | [18] | [19]
inactive: all other assays above

NNS(=O)(=O)c1ccc(Oc2ccc(S(=O)(=O)NN)cc2)cc1
not listed: [3] | [17]
inactive: all other assays above
